The source made the active and inactive calls. Unless noted, how the calls were made is not given here.
Assays:
[1] = system: Wnt5a (protein binding on small-molecule microarray); experiment: Wnt5a binders on small-molecule microarray, primary screen, biophysical, 635/667 nm fluorescence (AID 1142); conditions: 635 nm fluorescence, higher = more signal;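 further: fluorescence read at 667 nm with signal to noise per printed feature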
[2] = cell viability in Huh7 cells, primary screen, cytotoxicity control for HCV replication inhibitor project, CellTiter-Glo luminescence, basal, 48 h (AID 1143); conditions: Huh7 HCV replicon, higher = more signal, called active from +8 up or from −8 down;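 further: Huh7 hepatoma cells carrying a hepatitis C replication reporter with no stimulus; test concentration not given here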
[3] = P. aeruginosa biofilm formation inhibitors, primary screen, PAO1 strain, BacTiter-Glo luminescence, LB-PBS (AID 1144); conditions: 12 h, higher = more signal
[4] = CREB reporter modulators without forskolin, primary screen, cell-based, PC12, CRE-LacZ reporter, unstimulated (AID 1145); conditions: no forskolin, luminescence, 4.5 h, higher = more signal, called active from +8 up or from −8 down
[5] = CREB reporter modulators under forskolin, primary screen, cell-based, PC12, CRE-LacZ reporter, forskolin-stimulated (AID 1146); conditions: luminescence, 4.5 h, higher = more signal, called active from +8 up or from −8 down;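 further: PC12 cells with 6xCRE LacZ reporter stimulated by forskolin 10 µM; beta-galactosidase reporter signal reflecting CREB driven transcription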
[6] = target: Streptavidin (Streptomyces avidinii) (UniProt P22629); experiment: streptavidin binders on small-molecule microarray, primary screen, artefact control for SMM compound annotation, biophysical, 635/667 nm fluorescence (AID 1147); conditions: streptavidin binding, higher = more signal;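 further: signal reflects streptavidin binding to arrayed compounds as a control protein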
Chain of Streptavidin (Streptomyces avidinii) (P22629 whole entry, looked up): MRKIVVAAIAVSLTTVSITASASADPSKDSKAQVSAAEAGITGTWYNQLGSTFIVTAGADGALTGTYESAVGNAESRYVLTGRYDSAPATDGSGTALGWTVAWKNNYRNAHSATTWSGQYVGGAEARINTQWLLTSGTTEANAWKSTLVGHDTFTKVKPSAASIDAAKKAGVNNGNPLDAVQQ

[7] = small-molecule binders of probe aInhba, primary screen, biochemical, small-molecule microarray, 635/667 nm fluorescence (AID 1148); conditions: higher = more signal;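 further: score merges 667nm spot fluorescence with signal-to-noise for antibody binding to printed compounds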
Torsin-1A (Homo sapiens) [8] = target: Torsin-1A (Homo sapiens) (UniProt O14656); experiment: torsin A binders from cell lysate, primary screen, small-molecule microarray, wild-type, 635/667 nm (AID 1149); conditions: COS7 hTOR1A-WT lysate, 635 nm fluorescence, higher = more signal
Chain of Torsin-1A (Homo sapiens) (O14656 whole entry, looked up): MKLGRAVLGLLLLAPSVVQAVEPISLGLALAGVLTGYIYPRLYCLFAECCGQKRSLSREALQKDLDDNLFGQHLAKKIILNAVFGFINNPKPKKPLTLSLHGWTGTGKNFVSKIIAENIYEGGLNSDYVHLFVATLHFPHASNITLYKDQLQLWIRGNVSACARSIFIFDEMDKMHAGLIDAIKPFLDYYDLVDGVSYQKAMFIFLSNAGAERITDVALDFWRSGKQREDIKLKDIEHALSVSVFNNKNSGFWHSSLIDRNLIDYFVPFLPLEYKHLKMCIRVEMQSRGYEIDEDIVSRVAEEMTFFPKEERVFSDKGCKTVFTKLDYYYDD

Torsin-1A (Homo sapiens) [9] = target: Torsin-1A (Homo sapiens) (UniProt O14656); experiment: small-molecule binders of mutant TOR1A in lysate, primary screen, cell lysate, small-molecule microarray, COS7 lysate, 635/667 nm fluorescence (AID 1150); conditions: COS7 hTOR1A mutant lysate, 635 nm fluorescence, higher = more signal;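 further: score pools 667 nm emission and signal to noise measuring lysate protein binding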
[10] = system: Sonic hedgehog protein (Shh); experiment: small-molecule binders of Shh protein, primary screen, biochemical, small-molecule microarray, 635/667 nm fluorescence (AID 1151); conditions: small-molecule microarray binding, 635 nm fluorescence; higher = more signal;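 further: Shh protein binding to compounds spotted on small-molecule microarray slides; score combines spot fluorescence intensity with signal-to-noise across triplicate slides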
[11] = E. coli DRC41 culture turbidity changes, primary screen, E. coli filamentation inducer project, strain DRC41, OD650, 48 h (AID 1152);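 further: E. coli MC1000 strain DRC41 lacking acrAB efflux pump and sulA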; conditions: E. coli DRC41 (acrAB sulA), higher = more signal, called active from +8 up or from −8 down
[12] = small-molecule binders of probe aLefty1, primary screen, biochemical, small-molecule microarray, 635/667 nm fluorescence (AID 1153); conditions: higher = more signal;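 further: score merges spot fluorescence with signal-to-noise ratio from the scanned slide images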
[13] = PSAC antagonists in infected red cells, primary screen, cell-based, P. falciparum Indochina, OD700, 1 h (AID 1154); conditions: P. falciparum Indochina infected RBC osmotic lysis, higher = more signal, called active from +8 up or from −8 down
[14] = PSAC antagonists in infected red cells, primary screen, cell-based, P. falciparum Indochina, OD700, 2 h (AID 1155);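 further: lysis reports solute entry through the parasite surface anion channel PSAC; channel blockers reduce lysis of infected cells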; conditions: P. falciparum Indochina infected erythrocytes, osmotic lysis OD700; higher = more signal, called active from +8 up or from −8 down
[15] = osmotic lysis modulators in infected erythrocytes, primary screen, PSAC antagonist project, cell-based, P. falciparum Indochina, OD700, 3 h (AID 1156); conditions: higher = more signal, called active from +8 up or from −8 down
[16] = PSAC antagonists in infected red cells, primary screen, cell-based, P. falciparum Indochina, OD700, 18 h (AID 1157); conditions: P. falciparum Indochina infected erythrocytes, osmotic lysis OD700, 18 h; higher = more signal, called active from +8 up or from −8 down
[17] = modulators of S6 phosphorylation in cells, primary screen, cell-based, A549, cytoblot, luminescence, serum-stimulated (AID 1158); conditions: A549 phospho-S6 cytoblot, 5 h, higher = more signal;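 further: serum-stimulated A549 lung adenocarcinoma cells; signal is phosphorylated S6 detected by cytoblot immunostaining with HRP secondary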
[18] = target: NADPH oxidase 2 (Homo sapiens) (UniProt P04839); experiment: NOX2-dependent H2O2 signal modulators, primary screen, NOX inhibitor project, cell-based, HEK293-NOX2, PMA-stimulated, Amplex Red fluorescence (AID 1159); conditions: 45 min, higher = more signal, called active from +8 up or from −8 down; further: test concentration not given here
Chain of NADPH oxidase 2 (Homo sapiens) (P04839 whole entry, looked up): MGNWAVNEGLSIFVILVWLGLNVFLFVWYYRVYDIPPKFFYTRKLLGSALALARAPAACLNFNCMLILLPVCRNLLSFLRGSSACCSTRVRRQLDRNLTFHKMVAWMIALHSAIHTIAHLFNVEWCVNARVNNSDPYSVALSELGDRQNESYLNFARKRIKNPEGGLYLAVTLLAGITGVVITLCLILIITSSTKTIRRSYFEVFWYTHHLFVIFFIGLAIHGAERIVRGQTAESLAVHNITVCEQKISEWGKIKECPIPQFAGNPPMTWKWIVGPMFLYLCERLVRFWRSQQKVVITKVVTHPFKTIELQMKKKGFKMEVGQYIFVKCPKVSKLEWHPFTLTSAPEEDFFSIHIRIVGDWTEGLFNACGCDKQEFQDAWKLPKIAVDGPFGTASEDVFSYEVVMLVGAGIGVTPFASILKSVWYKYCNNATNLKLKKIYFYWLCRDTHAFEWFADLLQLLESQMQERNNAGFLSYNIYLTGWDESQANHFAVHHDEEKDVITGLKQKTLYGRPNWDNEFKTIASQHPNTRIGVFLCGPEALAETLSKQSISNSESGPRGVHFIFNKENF

[19] = target: NADPH oxidase 4 (Homo sapiens) (UniProt Q9NPH5); experiment: NOX4-dependent H2O2 signal modulators, primary screen, NOX inhibitor project, cell-based, HEK293-NOX4, tetracycline-induced, Amplex Red fluorescence (AID 1160); conditions: 45 min, higher = more signal, called active from +8 up or from −8 down
Chain of NADPH oxidase 4 (Homo sapiens) (Q9NPH5 whole entry, looked up): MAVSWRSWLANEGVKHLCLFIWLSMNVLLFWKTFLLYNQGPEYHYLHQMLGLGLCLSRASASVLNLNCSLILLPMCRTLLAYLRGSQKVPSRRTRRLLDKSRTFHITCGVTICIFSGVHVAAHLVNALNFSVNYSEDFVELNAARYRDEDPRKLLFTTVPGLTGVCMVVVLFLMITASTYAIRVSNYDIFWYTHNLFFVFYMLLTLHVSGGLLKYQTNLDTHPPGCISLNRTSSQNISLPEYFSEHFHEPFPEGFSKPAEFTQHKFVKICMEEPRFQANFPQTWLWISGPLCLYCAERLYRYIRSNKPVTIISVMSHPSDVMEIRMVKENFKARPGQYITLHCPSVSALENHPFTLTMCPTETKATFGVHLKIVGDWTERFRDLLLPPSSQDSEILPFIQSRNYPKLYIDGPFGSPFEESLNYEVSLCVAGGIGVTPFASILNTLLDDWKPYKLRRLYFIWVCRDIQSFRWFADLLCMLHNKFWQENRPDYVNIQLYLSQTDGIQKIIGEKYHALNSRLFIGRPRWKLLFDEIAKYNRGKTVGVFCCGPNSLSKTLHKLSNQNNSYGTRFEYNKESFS

[20] = target: NADPH oxidase 5 (Homo sapiens) (UniProt Q96PH1); experiment: NOX5-dependent H2O2 signal modulators, primary screen, NOX inhibitor project, cell-based, HEK293-NOX5, Amplex Red fluorescence (AID 1161); conditions: HEK293-NOX5, ionomycin, 45 min, higher = more signal
Chain of NADPH oxidase 5 (Homo sapiens) (Q96PH1 whole entry, looked up): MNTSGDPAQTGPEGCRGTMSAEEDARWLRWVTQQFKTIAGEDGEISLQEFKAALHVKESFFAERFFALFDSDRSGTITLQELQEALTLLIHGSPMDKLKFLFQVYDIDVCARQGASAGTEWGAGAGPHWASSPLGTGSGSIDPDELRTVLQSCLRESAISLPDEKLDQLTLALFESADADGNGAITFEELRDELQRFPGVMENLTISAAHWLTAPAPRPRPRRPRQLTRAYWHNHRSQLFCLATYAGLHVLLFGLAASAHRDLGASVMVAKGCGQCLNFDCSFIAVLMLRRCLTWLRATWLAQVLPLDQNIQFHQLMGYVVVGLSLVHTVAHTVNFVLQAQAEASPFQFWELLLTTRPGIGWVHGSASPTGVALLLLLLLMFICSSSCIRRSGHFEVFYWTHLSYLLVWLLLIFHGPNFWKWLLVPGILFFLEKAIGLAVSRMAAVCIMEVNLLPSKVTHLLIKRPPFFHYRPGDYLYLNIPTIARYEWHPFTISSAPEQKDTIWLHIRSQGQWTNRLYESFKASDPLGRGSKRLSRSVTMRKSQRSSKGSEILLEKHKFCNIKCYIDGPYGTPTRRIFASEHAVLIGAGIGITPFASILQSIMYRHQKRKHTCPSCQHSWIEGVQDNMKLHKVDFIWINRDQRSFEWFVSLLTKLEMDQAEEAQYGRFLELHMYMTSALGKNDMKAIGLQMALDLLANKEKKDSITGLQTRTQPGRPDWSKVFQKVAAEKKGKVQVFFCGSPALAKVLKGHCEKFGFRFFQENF

Row | Compound | composite z-score [1] | z-score [2] | z-score [3] | z-score [4] | z-score [5] | composite z-score [6] | composite z-score [7] | composite z-score (Torsin-1A (Homo sapiens) [8]) | composite z-score (Torsin-1A (Homo sapiens) [9]) | composite z-score [10] | z-score [11] | composite z-score [12] | z-score [13] | z-score [14] | z-score [15] | z-score [16] | z-score [17] | z-score [18] | z-score [19] | z-score [20]
1 | CCCC[C@H]1C[C@@H]1[C@@H]1N(C(C)=O)[C@H](c2cccc(OC)c2)CC12CC2 | -0.0718 | -0.338 (inactive) | 0.824 (inactive) | 0.583 (inactive) | -0.0157 (inactive) | 0.361 | 0.0111 | -0.53 | 0.0852 | -0.784 | -1.17 (inactive) | 0.416 | 3.6 (inactive) | 0.984 (inactive) | 1.1 (inactive) | 0.692 (inactive) | -0.168 | -0.927 (inactive) | 0.998 (inactive) | -2.9
2 | O=C1O[C@@H](c2ccccc2)[C@@H](c2ccccc2)N2[C@@H](c3ccc(OCCO)cc3)[C@]3(C(=O)Nc4ccc(C#CCCO)cc43)[C@@H](C(=O)O)[C@H]12 | 0.529 | -0.579 (inactive) | -0.155 (inactive) | -0.761 (inactive) | -0.0408 (inactive) | 1.84 | 1.34 | 0.892 | 0.203 | 0.688 | 0.624 (inactive) | 1.31 | 1.93 (inactive) | -0.0017 (inactive) | 0.88 (inactive) | -0.097 (inactive) | -0.197 | 2.08 (inactive) | 0.716 (inactive) | 1.1
3 | COCCOC(=O)N1C(=O)[C@@]2(c3cc(C#CC4(O)CCCCCC4)ccc31)[C@H](c1ccc(O)cc1)N1[C@H](c3ccccc3)[C@H](c3ccccc3)OC(=O)[C@H]1[C@@H]2C(=O)N1CCCCCCC1 | 0.357 | -0.844 (inactive) | 0.887 (inactive) | 0.484 (inactive) | -0.125 (inactive) | -0.215 | -0.0631 | 0.123 | 0.275 | 1.09 | 0.341 (inactive) | 1.08 | 1.13 (inactive) | 0.928 (inactive) | 0.0786 (inactive) | 0.166 (inactive) | -0.363 | 1.61 (inactive) | 0.0838 (inactive) | 1.41
4 | C=C(COC)C(=O)CC[C@@H](OC(C)=O)c1ccccc1OCCO | 0.866 | -2.43 (inactive) | -0.787 (inactive) | 1.54 (inactive) | 8.39 (active) | -0.507 | -0.0403 | 0.135 | 1.05 | 2.32 | 0.929 (inactive) | -0.152 | 1.73 (inactive) | -0.91 (inactive) | -0.0421 (inactive) | -1.95 (inactive) | 0.846 | -1.51 (inactive) | 0.146 (inactive) | -1.38
5 | COCCOC(=O)N1C(=O)[C@@]2(c3cc(C#CCCO)ccc31)[C@H](c1ccccc1OCCO)N1[C@H](c3ccccc3)[C@H](c3ccccc3)OC(=O)[C@H]1[C@@H]2C(N)=O | 0.536 | -4.33 (inactive) | -0.441 (inactive) | 0.0653 (inactive) | 18.6 (active) | 0.508 | -0.226 | -0.0615 | 0.172 | 1.97 | 1.46 (inactive) | -0.278 | 20.3 (active) | 4.04 (inactive) | 0.633 (inactive) | 0.934 (inactive) | 0.868 | 1.81 (inactive) | 0.552 (inactive) | -0.302
6 | O=C1N(Cc2ccccc2)c2ccccc2C[C@@]12COC(c1ccc(OCCCO)cc1)=N2 | 0.82 | -3.39 (inactive) | -0.576 (inactive) | 2.41 (inactive) | -0.914 (inactive) | 0.431 | 0.397 | 0.492 | 1.03 | 0.383 | 0.0226 (inactive) | 0.391 | 25.5 (active) | 10.1 (active) | 3.4 (inactive) | 1.33 (inactive) | 0.255 | -0.231 (inactive) | -0.221 (inactive) | -1.79
7 | CCOC(=O)C1=C[C@@H](C(C)(C)C)N(S(=O)(=O)c2ccc(C)cc2)[C@H]1c1ccc(C#N)cc1 | 0.327 | -3.61 (inactive) | 0.261 (inactive) | -0.228 (inactive) | 0.624 (inactive) | 0.948 | 0.0785 | 0.855 | 1.57 | -0.264 | -1.02 (inactive) | 0.337 | 3.01 (inactive) | 1.33 (inactive) | -0.217 (inactive) | 0.905 (inactive) | -0.561 | -0.642 (inactive) | -0.508 (inactive) | 1.11
8 | COc1ccc([Si](C)(C)[C@H]2[C@H](CC(=O)N3CCC[C@H]3CO)O[C@@]3(C(=O)N(Cc4ccc(N5CCCCC5=O)cc4)c4ccccc43)[C@@H]2C)cc1 | 0.567 | -3.13 (inactive) | -0.53 (inactive) | -0.258 (inactive) | 0.44 (inactive) | -0.0147 | 0.426 | 0.13 | 0.608 | 2.17 | 1.5 (inactive) | 0.44 | 7.73 (inactive) | 1.66 (inactive) | 2.12 (inactive) | 1.02 (inactive) | 0.287 | 1.52 (inactive) | 1.03 (inactive) | 2.69
9 | C[N+](C)(C)CCCC[C@@H]1NC(=O)[C@H]2C[C@@H](C(=O)NCCCCCNC(=O)CS)[C@@H](c3cccc(OCCO)c3)N2C1=O | 0.0448 | -0.907 (inactive) | 0.236 (inactive) | 0.13 (inactive) | 0.487 (inactive) | 0.474 | -0.176 | 0.116 | 0.653 | 0.602 | 0.19 (inactive) | 0.144 | 1.59 (inactive) | -0.0251 (inactive) | -0.89 (inactive) | 0.204 (inactive) | -0.0362 | 1.94 (inactive) | 0.816 (inactive) | 1.35

— PubChem BioAssay
